In PubChem BioAssay AID588342 (National Center for Advancing Translational Sciences (NCATS), 2011):
In all, about 360,000 compounds went through this assay and about 25,000 (6.9%) were called active. Roughly 9% stayed inconclusive and do not appear here. The sample holds actives, similar compounds and a random draw of the others, so the mix is not that of the screen. The call rests on the fitted dose curve; in most records, active means well fitted inhibition curve with a large enough effect; inconclusive means small, poorly fitted or top-dose-only effect; inactive means flat fitted curve, though single readings scatter.

molecular target: Luciferin 4-monooxygenase (Photinus pyralis) (UniProt P08659); test: qHTS profiling assay for firefly luciferase inhibitor/activator using purifed enzyme and Km concentrations of substrates (counterscreen for miR-21 project); settings: purified FLuc, luminescence inhibition; series mostly up to 57.5 µM; activity change, negative = inhibition: at the top concentration; further: nearly all actives have a fitted effect of over 55% in size;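 on activity change, negative = inhibition: plate controls were vehicle for no effect and reference inhibitor for full effect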
Sequence (P08659 whole entry, looked up): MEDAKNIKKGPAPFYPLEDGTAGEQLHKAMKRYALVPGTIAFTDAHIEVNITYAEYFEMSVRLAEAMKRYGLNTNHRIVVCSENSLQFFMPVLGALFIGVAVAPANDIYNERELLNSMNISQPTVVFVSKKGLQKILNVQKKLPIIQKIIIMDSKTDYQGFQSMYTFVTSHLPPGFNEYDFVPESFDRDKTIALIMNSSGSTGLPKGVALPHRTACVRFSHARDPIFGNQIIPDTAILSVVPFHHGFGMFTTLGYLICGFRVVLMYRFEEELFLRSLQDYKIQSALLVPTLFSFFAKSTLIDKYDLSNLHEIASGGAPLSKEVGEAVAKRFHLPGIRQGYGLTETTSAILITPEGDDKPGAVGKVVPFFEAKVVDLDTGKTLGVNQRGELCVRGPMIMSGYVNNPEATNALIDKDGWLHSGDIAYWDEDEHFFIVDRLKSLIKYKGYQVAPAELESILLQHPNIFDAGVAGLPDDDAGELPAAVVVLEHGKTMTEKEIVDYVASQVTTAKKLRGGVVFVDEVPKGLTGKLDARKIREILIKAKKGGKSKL
Procedure, shortened: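 Purified P. pyralis luciferase, 10 nM final, with Km-level 10 uM D-luciferin and 10 uM ATP in 50 mM Tris acetate pH 7.5, 10 mM Mg acetate, 0.01% Tween-20, 0.05% BSA; 6-point qHTS titration about 60 µM downward; luminescence read.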
Potency means the concentration at half of the fitted maximal effect.

Structure (SMILES) | activity change, negative = inhibition | Potency
Cc1cccc(NC(=O)NC(=S)NC(=O)c2ccccc2)c1 | – | 19 µM (active)
CCOCCCn1c(SCC(=O)Nc2ccc(CC)cc2)nc2ccccc2c1=O | -1.15% (inactive) | –
O=C(CSc1ccccc1)Nc1nnc(/C=C/c2ccccc2)s1 | -1.44% (inactive) | –
O=C(N/N=C/c1ccco1)c1ccc(NC(=O)C2CC2)cc1 | -5.08% (inactive) | –
O=C(NCCCn1ccnc1)c1cc2c(s1)CCCC2 | -19.1% (inactive) | –
CC(C)(C)NS(=O)(=O)c1ccc(NC(=O)C2CCCO2)cc1 (configuration not stated) | -1.57% (inactive) | –
O=C(NCc1ccc(F)cc1)c1ccc2nc(N3CCCCC3)sc2c1 | -9.13% (inactive) | –
Cc1cccc(C(C)C)c1NC(=O)C(NS(=O)(=O)c1cccc2nsnc12)c1ccccc1 (configuration not stated) | -2.84% (inactive) | –
O=C(NCCc1ccccc1)c1ccc2c(c1)N(Cc1ccccc1)CCS2 | -4.39% (inactive) | –
Cc1cccc(C(=O)Nc2ccc(-c3nc4ccccc4s3)c(C)c2)c1 | – | 2.69 µM (active)
COc1ccc(NC(=O)C2CCC(CNS(=O)(=O)c3csc(C(N)=O)c3)CC2)cc1OC (configuration not stated) | -0.339% (inactive) | –
CCCNC(=O)CCc1c(C)nc2c(c(C)nn2-c2ccc(C)cc2)c1C | -1.39% (inactive) | –
Cn1c(SCC(=O)Nc2ccc(Br)cc2F)nnc1-c1ccco1 | -15.5% (inactive) | –
O=C(CSc1nc2ccccc2o1)N/N=C/c1ccccc1C(=O)O | -4.26% (inactive) | –
CCCCCOC(=O)NCCOC(=O)Nc1ccc(C(=O)OCC)cc1 | -4.13% (inactive) | –
CCCCOc1ccc(CNC(=O)c2ccc3c(c2)N(C)C(=O)C2CCCCN32)cc1 (configuration not stated) | -16.9% (inactive) | –
CCN(CC(=O)Nc1cc(Cl)ccc1C)C(=O)CSCc1ccccc1 | -2.11% (inactive) | –
COC(=O)c1oc2ccc(Br)cc2c1NC(C)=O | 1.34% (inactive) | –
CC(=O)c1c(C)[nH]c(C(=O)OCC(=O)Nc2c(C)cccc2C)c1C | -0.669% (inactive) | –
Nc1c(C(=O)O)cnn1-c1ccccc1 | -3.2% (inactive) | –
CN(C(=O)CCN1C(=O)/C(=C/c2ccccc2F)SC1=S)C1CCS(=O)(=O)C1 (configuration not stated) | – | 26.9 µM (active)
C#CCOc1ccc(C2CC(=O)Nc3c2c(C)nn3-c2nc(C)cc(C)n2)cc1 (configuration not stated) | -14% (inactive) | –
O=C(O)c1ccc(N/N=C/c2ccc3ncccc3c2)cc1 | – | 0.675 µM (active)
Cc1cc(C)n2nc(C(=O)Nc3cccc(S(=O)(=O)N4CCOCC4)c3)nc2n1 | 3.28% (inactive) | –
O=C(NC1CC(=O)N(c2ccc(F)cc2)C1)C1CCCCC1 (configuration not stated) | 1.54% (inactive) | –
COc1ccc(N(CCC(=O)NCCc2ccccc2)S(=O)(=O)c2ccc(C)cc2C)cc1 | -19.9% (inactive) | –

Structure (SMILES) | activity change, negative = inhibition | Potency
CNC(=S)NNC(=O)c1sccc1OCc1ccccc1 | 0.426% (inactive) | –
Cc1ccc(NC(=O)CN2CCc3ccccc3C2)cc1C | -21.8% (inactive) | –
C[C@H](NC(=O)c1ccccc1)C(=O)OCC(=O)c1c[nH]c2ccccc12 | -19.2% (inactive) | –
COc1ccc2[nH]c3c(c2c1)CCN(C(=O)CCC1CCCC1)C3c1ccc(F)cc1 (configuration not stated) | -0.437% (inactive) | –
Cc1ccc(N(C(=O)Cc2cccs2)C(C(=O)NCC2CCCO2)c2ccncc2)cc1 (configuration not stated) | – | 16.9 µM (active)
COc1ccccc1CNc1nccn(-c2ccc(F)cc2)c1=O | -2.26% (inactive) | –
CC(C)C(=O)NCc1cc(-c2ccc(Cl)cc2)no1 | 3.81% (inactive) | –
O=[N+]([O-])c1cccc(C2=NCCS2)c1 | -8.97% (inactive) | –
CCCCCn1c(CCNC(=O)c2ccc(F)cc2)nc2ccccc21 | -3.86% (inactive) | –
COc1cccc(NC(=O)c2nn(-c3ccc(OC)cc3OC)c(=O)c3ccccc23)c1 | -0.385% (inactive) | –
Nc1nnn(CC(=O)N/N=C/c2ccc(O)cc2)n1 | -1.83% (inactive) | –
COc1ccc(-n2nc(C(=O)NCC(=O)N3CCCCCC3)c3ccccc3c2=O)cc1Cl | – | 3.38 µM (active)
O=C(CN1C(=O)COc2ccc(S(=O)(=O)N3CCOCC3)cc21)N1CCN(c2cccc(Cl)c2)CC1 | 0.0356% (inactive) | –
CN(CC(=O)Nc1ccc(OC(F)(F)F)cc1)C(=O)C1CCC1 | -4% (inactive) | –
COc1cc(CN2CCC(C(N)=O)CC2)ccc1OCc1ccccc1 | – | 10.7 µM (active)
O=C(CCS(=O)(=O)c1ccccc1)Nc1nc2c(s1)CCCC2 | -2.31% (inactive) | –
O=S(=O)(c1cccc(S(=O)(=O)N2CCC(n3nnc4ccccc43)CC2)c1)N1CCCCC1 | 0.624% (inactive) | –
CCOC(=O)c1c(-c2ccc(OC)cc2)oc2ccc(OCc3ccc(C(=O)OC)cc3)cc12 | 3.13% (inactive) | –
CC(=O)NCCC(=O)Nc1nc(-c2ccc3c(c2)OCCO3)cs1 | – | 19 µM (active)
COc1ccc(-n2c(C)nc3c(cnn3-c3ccc(F)cc3)c2=O)cc1 | 3.47% (inactive) | –
COc1ccc(-n2c(C)cc(C(=O)COC(=O)c3cc(OC)c(OC)cc3NC(=O)c3cccs3)c2C)cc1 | -2.76% (inactive) | –
COc1ccc(C)cc1NC(=O)c1ccc(-c2ccc(C(C)=O)cc2)o1 | -11.1% (inactive) | –
OC(CNCCc1ccc(Cl)cc1Cl)COc1ccccc1 (configuration not stated) | 5.25% (inactive) | –
Cc1ccc(CCNC(=O)Cn2c(-c3cccs3)cc3cc(F)ccc32)cc1 | -1.98% (inactive) | –
O=C(Nc1ccccc1C(=O)O)c1cc(S(=O)(=O)N2CCCCC2)cs1 | – | 23.9 µM (active)
COc1ccc(S(=O)(=O)Nc2ccc3cn[nH]c3c2)cc1[N+](=O)[O-] | 2.65% (inactive) | –
